Screen size: about 320,000 compounds; about 22,000 (6.9%) were called active. Where a call stands in place of a potency, no number is given. Inconclusive results (about 27%) are left out. The call rests on the fitted dose curve; in most records, active means well fitted inhibition curve with a large enough effect; inconclusive means small, poorly fitted or top-dose-only effect, or another doubt; inactive means no such curve, though single readings can be large or run the other way. Only a selection was taken, and actives are over-represented in it overall.
Potency means the concentration at half of the fitted maximal effect.

The nature of this test: Primary qHTS for delayed death inhibitors of the malarial parasite plastid, 96 hour incubation. Particulars: P. falciparum luciferase reporter growth; series mostly up to 28.7 µM. In outline: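 P. falciparum expressing integrated firefly luciferase, in erythrocytes at 2% hematocrit, 0.05% parasitemia, incubated with compounds 96 h at 37 C, 5% CO2. Growth inhibition read as loss of luminescence; two-generation exposure targets delayed-death apicoplast inhibitors.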
On the technique in general: Quantitative high-throughput screening tests each substance at several concentrations.
For the molecule `Cc1nc(-c2ccc([N+](=O)[O-])cc2)c(-c2ccccc2)o1`, the Potency entry was “inactive”.

Consider `O=C(NCc1csc(-c2cccs2)n1)C1CC1`, for which the Potency entry was “inactive”.

`CCc1ccc(C(=O)NC(=S)Nc2ccccc2N2CCOCC2)cc1`: the Potency result is “inactive”.

In the case of `CN(Cc1ccccc1)C(=O)CCc1ccccc1`, the Potency result is “inactive”.

For the molecule `Cc1cccc(C)c1NC(=O)CN(C)C(=O)CCC(=O)c1ccccc1`, the Potency result was “inactive”.

Regarding `COc1ccc(N(CC(=O)NCC2CCCO2)C(=O)CCC(=O)Nc2nccs2)c(OC)c1` (stereo not given), the Potency entry is “inactive”.

In the case of `CCCCc1nc2cc(C(=O)NCCc3cnn(C)c3)ccc2o1`, the Potency is 7.38 µM (active).

Turning to `CCCC1=Nc2cc(C(=O)NCc3ccco3)ccc2Sc2ccccc21`, the Potency is 2.94 µM (active).

On to `CCOC(=O)N1CCN(C(=O)c2ccccc2N(Cc2ccccc2)S(=O)(=O)c2ccc(OC)cc2)CC1`, for which the Potency entry is “inactive”.

As to `Cc1cccc(NC(=O)Nc2ccc3c(c2)OCO3)n1`, the Potency result was “inactive”.

With `COCCn1c(N)c(NCc2ccccc2)c(=O)[nH]c1=O`, the Potency result was “inactive”.

As to `O=C(NCc1ccccc1)C(c1ccco1)N(C(=O)c1csnn1)c1ccccc1F` (stereo not given), the Potency entry is “inactive”.

`CC(C)(C)c1ccc(/C=C/C(=O)NCCCn2ccnc2)cc1`: the Potency entry was “inactive”.

`COc1ccc2c(c1)C(NS(=O)(=O)OCC(Cl)(Cl)Cl)CCC2` (stereo not given): the Potency entry is “inactive”.

Regarding `Cc1cccc(C(=O)NCC(=O)OCC(=O)N(C)CC(=O)Nc2ccccc2Cl)c1`, the Potency result is “inactive”.

Take `COc1ccc(C(=O)N2CCN(c3ccc(C(C)=O)cc3F)CC2)cc1S(=O)(=O)NC1CC1`: the Potency result was “inactive”.

In the case of `COc1ccc(N2CCN(S(=O)(=O)c3cc(Br)cnc3N)CC2)cc1`, the Potency entry was “inactive”.

For the molecule `CCOc1ccc(NC(=S)N2CCC(N(C)CC3CCCO3)CC2)cc1` (stereo not given), the Potency was 11.7 µM (active).

Take `COc1cccc(CCNC(=O)c2cccc(NC(=O)C3=C(C)OCCS3)c2)c1`: the Potency was 11.7 µM (active).

Consider `CCOc1cccc(NC(=O)C2CCCN(S(=O)(=O)c3ccc(OC)cc3)C2)c1` (stereo not given), for which the Potency result was “inactive”.

With `CC1(C)O[C@@H]2[C@H](O1)[C@@H](COS(=O)(=O)O)O[C@H]2n1cnc2c(=O)[nH]cnc21`, the Potency result was “inactive”.

Take `CCOc1ccc(N(C(=O)c2snc(C(N)=O)c2N)C(C(=O)NCC2CCCO2)c2c[nH]c3ccccc23)cc1` (stereo not given): the Potency result was “inactive”.

For the molecule `COc1ccc(COC(=O)c2ccc(Cl)c(S(=O)(=O)N3CCOCC3)c2)cc1F`, the Potency was 14.7 µM (active).

Turning to `O=C(Nc1cc(C(F)(F)F)ccc1Cl)C(=O)N1CCCCC1`, the Potency result is “inactive”.

With `Cc1ccn(CCC(=O)N2c3ccccc3CC2C)n1` (stereo not given), the Potency entry is “inactive”.

As for `Cc1cccc(N(C)C(=O)c2cc(S(=O)(=O)N3CCCCC3)c[nH]2)c1`, the Potency result is “inactive”.

With `COc1ccc(CCN2C(=O)C3CC=C(C)CC3C2=O)cc1OC` (stereo not given), the Potency entry is “inactive”.

As to `COc1ccc(NS(=O)(=O)c2ccc3oc(SCC(N)=O)nc3c2)cc1`, the Potency result is “inactive”.

For the molecule `COc1ccc(OCCCC(=O)NCCc2ccccc2)cc1`, the Potency result is “inactive”.

As to `Cc1cccn2c(=O)c3cc(C(=O)NC4CCCCC4)sc3nc12`, the Potency entry is “inactive”.

Values taken from PubChem BioAssay AID504834 (National Center for Advancing Translational Sciences (NCATS), 2011).
